This is part of a sample that, as a whole, favours compounds with a hit. Of some 79,000 tested, about 15% had one in any assay. A number with no mark means an inactive call. The source made the active and inactive calls. Rule as the data show it: active = growth inhibition above about 70%; inactive = the rest.
assay: NCI Yeast Anticancer Drug Screen. Data for the rad50 strain (AID 155);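 also: 0% = growth of vehicle-only cultures of the same strain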; details: S. cerevisiae rad50 strain growth inhibition; at 5.0 µM (retest, dose inferred, filed as 0.5); stronger effect = higher value
Outline: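 Vehicle-treated cultures provide the reference for the growth inhibition reported for compound-exposed, repair-deficient yeast.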

Row | Structure (SMILES) | growth inhibition
1 | COC(=O)/C=C/c1cccc[n+]1[O-] | 3%
2 | CN(C)CCCNc1c(C#N)[n+]([O-])c2cc(Cl)ccc2[n+]1[O-] | 59%
3 | Cc1c(N=Nc2ccc(Br)cc2)c(-c2ccccc2)nn1C(N)=S | -2%
4 | COc1cc2c(c(OC)c1OC)-c1ccc(O)c(=O)cc1C(N=Cc1ccccc1)CC2 (stereo not given) | -5%
5 | CCC(C)SC1SCC2C(=O)N(C)C3(CC3C)C(=O)OCC(NC(=O)c3nc4ccccc4cc3O)C(=O)NC(C)C(=O)N(C)C1C(=O)N(C)C1(CC1C)C(=O)OCC(NC(=O)c1nc3ccccc3cc1O)C(=O)NC(C)C(=O)N2C (stereo not given) | 98% (active)
6 | O=C(N/C(=C\c1ccc2c(c1)OCO2)c1nc2ccccc2s1)c1ccccc1 | 19%
7 | CCCC/C=C1/CCC(CN(C)C)C1=O (stereo not given) | 7%
8 | O=C(O)c1cc2c(cc1CC(Cc1ccc3c(c1)CCCC3)C(=O)O)CCCC2 (stereo not given) | 20%
9 | CCNC(=O)COc1ccc(Cl)cc1Cl | -2%
10 | Fc1ccc(OCCC(Cn2ccnc2)c2ccc(Cl)cc2Cl)cc1 (stereo not given) | 82% (active)
11 | Cc1ccc(NC(=O)/C(CC(=O)c2sc(Nc3ccc(Cl)c(Cl)c3)nc2C)=N\Nc2ccc([N+](=O)[O-])cc2[N+](=O)[O-])c(C)c1 | 1%
12 | Oc1ccc(C/C=C/c2ccccc2)cc1O | 3%
13 | CC(=O)OC1=CC2=CCC3C(CCC4(C)C(C(C)=O)CCC34)C2(C)CC1 (stereo not given) | -12%
14 | CCCCNc1ccc(-c2c(N)nc(N)nc2CC)cc1[N+](=O)[O-] | -7%
15 | ClCCOCCOc1c(Cl)cc(Cl)c(Cl)c1Cl | 6%
16 | Cc1ccc(S(=O)(=O)C(=S)Sc2ccccc2)cc1 | 6%
17 | CCC(C)(C)c1ccc(OCCO)c([N+](=O)[O-])c1 | 10%
18 | CCCCCCC(C)S(=O)(=O)c1ccc(C)cc1 (stereo not given) | 3%
19 | O=C1N(Cc2ccccc2)CC1(c1ccccc1)C1CCCCC1O (stereo not given) | -1%
20 | COc1cc2c(oc(=O)c3cc(C)cc(OC)c32)c2c(C3OC(C)C(O)C(C)(O)C3O)ccc(O)c12 (stereo not given) | 80% (active)

Row | Structure (SMILES) | growth inhibition
21 | CCc1cc(C)cc(NC(=O)OC2CCCCC2C)c1 (stereo not given) | 42%
22 | Cc1cc(Nc2ccc(N=Nc3ccc(O)c4ncccc34)cc2)nc(C)n1 | 1%
23 | Oc1ccc(C2SC(c3ccc(O)cc3)SC(c3ccc(O)cc3)S2)cc1 (stereo not given) | 14%
24 | O=[N+]([O-])c1cnc(Sc2cncc[n+]2[O-])s1 | 99% (active)
25 | O=C(C1=Cc2ccccc2OC1)N1CCN(c2cccc(Cl)c2)CC1 | -1%
26 | O=C1C=CC(=O)c2cc(Sc3ccccc3)c(=O)ccc21 | 16%
27 | O=C(O)CCCCCCC(=O)CCl | 30%
28 | CC(=O)NC1=C(Sc2ccc(C)cc2)C(=O)c2ccccc2C1=O | 63%
29 | Cc1cc(O)c(C=NC(=S)C(N)=S)c(=O)o1 | 29%
30 | Cc1cc(C)c(Cc2cc(C(C)(C)C)cc(C)c2O)cc1Cc1cc(C(C)(C)C)cc(C)c1O | -2%
31 | O=C(O)CCC/C(=N\Nc1ccccc1)C(=O)O | 5%
32 | Cc1cc(Oc2nc(Cl)nc(C(Cl)(Cl)Cl)c2Cl)cc(C)c1N(C)C (tested in a mixture with another compound) | -5%
33 | CC(NCCO)c1ccc2ccccc2c1 (stereo not given) | 0%
34 | [O-][n+]1ccc(Br)c(/C=C/c2ccccc2)c1 | 0%
35 | O=C(NCCNCCNCCNC(=O)c1cc(-c2ccccc2)nc2ccccc12)c1cc(-c2ccccc2)nc2ccccc12 | -16%
36 | CC(C)C(Sc1nc(-c2ccccc2)c(-c2ccccc2)[nH]1)C(=O)NN (stereo not given) | -7%
37 | O=C(CNc1cccc(Cl)c1)Nn1c(-c2ccccc2)nc2ccccc2c1=O | 7%
38 | O=C(COc1ccc(Cl)c(Cl)c1)Nc1ccc[n+](Cc2ccc(Cl)c(Cl)c2)c1 | -15%
39 | CCOC(=O)c1cnccc1CC1(C#N)c2ccccc2C=CN1C(=O)c1ccccc1 (stereo not given) | 5%
40 | O=C1C(N2CCOCC2)=C(Cl)C(=O)c2ncccc21 | 66%

same assay, conditions: S. cerevisiae rad50 strain growth inhibition; at 50.0 µM (retest, dose inferred, filed as 5.0); stronger effect = higher value

Row | Structure (SMILES) | growth inhibition
41 | COC(=O)/C=C/c1cccc[n+]1[O-] | -6%
42 | CN(C)CCCNc1c(C#N)[n+]([O-])c2cc(Cl)ccc2[n+]1[O-] | 93% (active)
43 | Cc1c(N=Nc2ccc(Br)cc2)c(-c2ccccc2)nn1C(N)=S | 93% (active)
44 | COc1cc2c(c(OC)c1OC)-c1ccc(O)c(=O)cc1C(N=Cc1ccccc1)CC2 (stereo not given) | -5%
45 | CCC(C)SC1SCC2C(=O)N(C)C3(CC3C)C(=O)OCC(NC(=O)c3nc4ccccc4cc3O)C(=O)NC(C)C(=O)N(C)C1C(=O)N(C)C1(CC1C)C(=O)OCC(NC(=O)c1nc3ccccc3cc1O)C(=O)NC(C)C(=O)N2C (stereo not given) | 89% (active)
46 | O=C(N/C(=C\c1ccc2c(c1)OCO2)c1nc2ccccc2s1)c1ccccc1 | 98% (active)
47 | CCCC/C=C1/CCC(CN(C)C)C1=O (stereo not given) | 60%
48 | O=C(O)c1cc2c(cc1CC(Cc1ccc3c(c1)CCCC3)C(=O)O)CCCC2 (stereo not given) | 95% (active)
49 | CCNC(=O)COc1ccc(Cl)cc1Cl | 10%
50 | Fc1ccc(OCCC(Cn2ccnc2)c2ccc(Cl)cc2Cl)cc1 (stereo not given) | 99% (active)
51 | Cc1ccc(NC(=O)/C(CC(=O)c2sc(Nc3ccc(Cl)c(Cl)c3)nc2C)=N\Nc2ccc([N+](=O)[O-])cc2[N+](=O)[O-])c(C)c1 | 97% (active)
52 | Oc1ccc(C/C=C/c2ccccc2)cc1O | 98% (active)
53 | CC(=O)OC1=CC2=CCC3C(CCC4(C)C(C(C)=O)CCC34)C2(C)CC1 (stereo not given) | 0%
54 | CCCCNc1ccc(-c2c(N)nc(N)nc2CC)cc1[N+](=O)[O-] | 0%
55 | ClCCOCCOc1c(Cl)cc(Cl)c(Cl)c1Cl | 12%
56 | Cc1ccc(S(=O)(=O)C(=S)Sc2ccccc2)cc1 | 82% (active)
57 | CCC(C)(C)c1ccc(OCCO)c([N+](=O)[O-])c1 | 70% (active)
58 | CCCCCCC(C)S(=O)(=O)c1ccc(C)cc1 (stereo not given) | 63%
59 | O=C1N(Cc2ccccc2)CC1(c1ccccc1)C1CCCCC1O (stereo not given) | 96% (active)
60 | COc1cc2c(oc(=O)c3cc(C)cc(OC)c32)c2c(C3OC(C)C(O)C(C)(O)C3O)ccc(O)c12 (stereo not given) | 96% (active)

Row | Structure (SMILES) | growth inhibition
61 | CCc1cc(C)cc(NC(=O)OC2CCCCC2C)c1 (stereo not given) | 66%
62 | Cc1cc(Nc2ccc(N=Nc3ccc(O)c4ncccc34)cc2)nc(C)n1 | 31%
63 | Oc1ccc(C2SC(c3ccc(O)cc3)SC(c3ccc(O)cc3)S2)cc1 (stereo not given) | 98% (active)
64 | O=[N+]([O-])c1cnc(Sc2cncc[n+]2[O-])s1 | 99% (active)
65 | O=C(C1=Cc2ccccc2OC1)N1CCN(c2cccc(Cl)c2)CC1 | 96% (active)
66 | O=C1C=CC(=O)c2cc(Sc3ccccc3)c(=O)ccc21 | 37%
67 | O=C(O)CCCCCCC(=O)CCl | 74% (active)
68 | CC(=O)NC1=C(Sc2ccc(C)cc2)C(=O)c2ccccc2C1=O | 98% (active)
69 | Cc1cc(O)c(C=NC(=S)C(N)=S)c(=O)o1 | 43%
70 | Cc1cc(C)c(Cc2cc(C(C)(C)C)cc(C)c2O)cc1Cc1cc(C(C)(C)C)cc(C)c1O | 10%
71 | O=C(O)CCC/C(=N\Nc1ccccc1)C(=O)O | 97% (active)
72 | Cc1cc(Oc2nc(Cl)nc(C(Cl)(Cl)Cl)c2Cl)cc(C)c1N(C)C (tested in a mixture with another compound) | 10%
73 | CC(NCCO)c1ccc2ccccc2c1 (stereo not given) | 8%
74 | [O-][n+]1ccc(Br)c(/C=C/c2ccccc2)c1 | 20%
75 | O=C(NCCNCCNCCNC(=O)c1cc(-c2ccccc2)nc2ccccc12)c1cc(-c2ccccc2)nc2ccccc12 | 57%
76 | CC(C)C(Sc1nc(-c2ccccc2)c(-c2ccccc2)[nH]1)C(=O)NN (stereo not given) | 91% (active)
77 | O=C(CNc1cccc(Cl)c1)Nn1c(-c2ccccc2)nc2ccccc2c1=O | 88% (active)
78 | O=C(COc1ccc(Cl)c(Cl)c1)Nc1ccc[n+](Cc2ccc(Cl)c(Cl)c2)c1 | 99% (active)
79 | CCOC(=O)c1cnccc1CC1(C#N)c2ccccc2C=CN1C(=O)c1ccccc1 (stereo not given) | 67%
80 | O=C1C(N2CCOCC2)=C(Cl)C(=O)c2ncccc21 | 95% (active)

Reference: PubChem BioAssay (NCI)
